According to PubChem BioAssay AID1347172 (National Center for Advancing Translational Sciences (NCATS), 2019):
Results filed as inconclusive are left out. Active and inactive are the calls of the source. Calls follow the shape of the dose curve; as a rule, active = well fitted inhibition curve with a large enough effect; inconclusive = small, poorly fitted or top-dose-only effect; inactive = flat fitted curve, though single readings scatter.

Assay: Secondary qRT-PCR qHTS assay for selected Zika virus inhibitors
Details: Vero cells ZIKV infection, NS5 RNA qRT-PCR, 24 h; series mostly up to 32.6 µM; activity change, negative = inhibition: at the top concentration
From the text: Assay Submitters (PI): Avindra Nath, Ph.D., National Institute of Neurological Disorders and Stroke (NINDS), Bethesda, MD Radhakrishnan Padmanabhan, Ph.D., Georgetown University (GU), Washington D.C. Zika Virus causes congenital defects, including microcephaly and is associated with Guillain-Barre syndrome, eningoencephalitis and myelitis in infected adult. […] Using a target-based approach, we hope to establish a screening paradigm to uncover novel, cell-active NS2B-NS3 protease (Zika Virus) specific inhibitors from NCATS' collection of small molecules using qHTS. […] Four assay panel was created to identify potential Zika Virus inhibitors. Namely, (1) GU unlinked NS2B-NS3 AMC tagged protease qHTS, (2) GU unlinked NS2B-NS3 Rhodamine tagged protease qHTS, (3) NINDS linked NS2B-NS3 AMC tagged protease qHTS, (4) NINDS linked NS2B-NS3 Rhodamine tagged protease qHTS. Inhibitors of the Zika virus primary screens are confirmed using qRT-PCR secondary assays, qRT-PCR mCherry orthogonal assay, and qRT-PCR viability counterscreen. Early Translation Branch (ETB) National Center for Advancing Translational Sciences (NCATS), Rockville, MD National Institute of Health (NIH), Bethesda, Maryland
384-well ZIKV qRT-PCR Assay: Vero cells were treated with the indicated compounds at different concentrations, infected with ZIKV (MOI=1) and incubated at 37 degrees C for 3 hours to permit virus invasion. After 3 hr, supernatant was removed, and cells were washed once to remove extracellular virus. After a further 21 hr incubation, infected cells were washed three times with cold PBS (4 degrees C). Plates were then process using the TaqmanGene Expression Cells-to-Ct Kit (ThermoFisher Scientific) following the manufactures protocol. Primers directed to the NS5 sequence (F-[…]; R-GCTCGGCCAATCAGTTCA) along with Taqman probe (FAM-[…]-BHQ; Biosearch Technologies) were used to quantify drug inhibition of viral load. Reactions were run at initial 95 degrees C for 10 min, then 40 cycles of 95 degrees C for 20 sec and 60 degrees C for 40 sec using a LightCycler 480 (Roche). Relative viral copy numbers were generated by normalizing to cells treated with vehicle.

Activity change, negative = inhibition, inactive:
O=C(O)Cc1cc(I)c(Oc2ccc(O)c(I)c2)c(I)c1 -13.6%
O=C(O)c1ccc(S(=O)(=O)N(Cc2ccc(OC(F)(F)F)cc2)c2ncc(C(F)(F)F)cc2Cl)cc1 2.79%
COc1ccc(NS(=O)(=O)c2ccc(NS(=O)(=O)c3ccc4c(c3)OCCO4)cc2)cc1 -8.78%
CC1(C)CC[C@]2(C(=O)O)CC[C@]3(C)C(=CCC4[C@@]5(C)C[C@@H](O)[C@H](O)C(C)(C)C5CC[C@]43C)C2C1 (stereo not given in full) -5.81% [at 16.3 µM]
CC(=O)N1c2ccc(-c3ccc(C(=O)O)cc3)cc2C(Nc2ccc(Cl)cc2)CC1C (stereo not given) -8.25%
Cc1ccc([C@@H]2CC=C(C(=O)O)[C@H](c3ccc(C(C)(C)C)cc3)N2S(=O)(=O)c2ccc(C)cc2)cc1 -24.8%
CCc1oc2ccccc2c1C(=O)c1cc(Br)c(O)c(Br)c1 -19.8%
COc1cc(C)c(C(=O)OC2C(C)OC(OC3CCC(C)C4C3C=C(C)C3/C(C)=C\CC/C(C)=C/C5(C)C=C(C(=O)O)C(C)CC56OC(=O)/C(=C(\O)C34C)C6=O)C(O)C2O)c(OC)c1 (stereo not given) -1.08% [at 8.13 µM]
O=C1NC(=O)/C(=C/c2ccc3c(c2)OC(F)(F)O3)S1 2.32%
O=C(O)c1ccc(-n2nc(-c3ccccc3O)nc2-c2ccccc2O)cc1 15.9%
O=C(O)c1ccc(CCCc2ccc(OCCc3ccc(F)cc3)cc2)o1 -0.859%
CCOC(=O)c1ccc(NC(=O)CSc2nc(-c3ccc(F)cc3)cc(C(F)(F)F)c2C#N)cc1 -18.9%
O=C(O)c1c(Sc2ccccc2)c2cc(Cl)ccc2n1Cc1ccc(Cl)cc1 -24.4%
O=C(O)CC1CCC(c2ccc(-c3ccc(Nc4ccc(C(F)(F)F)nc4)cn3)cc2)CC1 (stereo not given) 1.2%
Cc1ccc2[nH]c(=O)c(C3=NN(C(=O)CCC(=O)O)C(c4ccc(Br)cc4)C3)c(-c3ccccc3)c2c1 (stereo not given) 6.96%
CC(Oc1ccccc1)C(=O)Nc1ccc(C(=O)OCc2cc(=O)n3nc(C4CC4)sc3n2)cc1 (stereo not given) 4.47%
COc1ccccc1-c1cccc(-c2c(O)c3cc(C#N)c(Cl)cc3[nH]c2=O)c1 -5.94%
COc1cc(/C=C/c2ccccc2)c(C(=O)O)c(O)c1CC=C(C)C -2.8% [at 21.8 µM]
CC(C)(Sc1ccc(CCN(CCCCC2CCCCC2)C(=O)NC2CCCCC2)cc1)C(=O)O -24.8%
COc1c(C)c2c(c(O)c1C/C=C(\C)CCC(=O)O)C(=O)OC2 -10.2%
O=C(O)c1ccc(O)c2ncc(N3CCCN(CCc4cccc5ccccc45)CC3)cc12 -14.9%
CC(=O)Nc1ccc([C@H](C)C(=O)Nc2ncc(C(C)C)s2)cc1 -18.6%
CC(=O)OC12CC(C)C(OC(=O)c3ccccc3)C1/C=C(/C)C(OC(=O)c1ccccc1)CC(=O)C(C)(C)/C=C/C(C)C2=O (stereo not given) -8.12% [at 10.8 µM]
Nc1ccn([C@@H]2O[C@H](CO)[C@@H](O)C2(F)F)c(=O)n1 -11.6%
Nc1ncnc2c([C@@H]3N[C@H](CO)[C@@H](O)[C@H]3O)c[nH]c12 10.9%
CC1(C)CCC(C)(C)c2cc3c(cc21)Sc1ccccc1N=C3c1ccc(C(=O)O)cc1 -2.06%

Potency, inactive:
C=C1c2cccc(O)c2C(O)=C2C(=O)[C@]3(O)C(O)=C(C(N)=O)C(=O)[C@@H](N(C)C)[C@@H]3[C@@H](O)[C@H]12

Potency, active:
CC[C@H](C)[C@H]1O[C@]2(CC[C@@H]1C)C[C@@H]1C[C@@H](C/C=C(\C)[C@@H](O[C@H]3C[C@H](OC)[C@@H](O[C@H]4C[C@H](OC)[C@@H](O)[C@H](C)O4)[C@H](C)O3)[C@@H](C)/C=C/C=C3\CO[C@@H]4[C@H](O)C(C)=C[C@@H](C(=O)O1)[C@]34O)O2 3.98 µM
Cc1cc(C(C#N)c2ccc(Cl)cc2)c(Cl)cc1NC(=O)c1cc(I)cc(I)c1O (stereo not given) 22.4 µM
Oc1c(Cl)cc(Cl)c(Cl)c1Cc1c(O)c(Cl)cc(Cl)c1Cl 35.5 µM
O=C(O)/C=C/c1ccc(-c2ccc(O)c(C34CC5CC(CC(C5)C3)C4)c2)cc1 10 µM
CO[C@H]1C[C@@H](O[C@@H]2/C(C)=C/C[C@@H]3C[C@@H](C[C@]4(CC[C@H](C)[C@@H](C5CCCCC5)O4)O3)OC(=O)[C@@H]3C=C(C)/C(=N/O)[C@H]4OC/C(=C\C=C\[C@@H]2C)[C@]43O)O[C@@H](C)[C@H]1O 3.98 µM
CC1CCN(C(c2ccc(F)cc2)c2ccc(C(C)C(=O)O)cc2-c2ccc(C(F)(F)F)cc2)CC1 (stereo not given) 14.1 µM
CCOC(=O)c1ccc(N2C(=O)c3n[nH]c(-c4cccs4)c3C2c2ccc(C(C)(C)C)cc2)cc1 (stereo not given) 3.55 µM
Oc1cc2ccccc2c2ccccc12 22.4 µM
CN(CC(=O)N(Cc1ccc(C2CCCCC2)cc1)c1ccc(C(=O)O)cc1)S(=O)(=O)c1c(F)c(F)c(F)c(F)c1F 12.6 µM
C/C(=C\c1ccc(C(=O)O)cc1)c1ccc2c(c1)C(C)(C)CCC2(C)C 12.6 µM
CCOc1nc2cccc(C(=O)OC(C)OC(=O)OC3CCCCC3)c2n1Cc1ccc(-c2ccccc2-c2nn[nH]n2)cc1 (stereo not given) 12.6 µM
CC(C)C[C@H](C(=O)O)c1cc(-c2ccc(C(F)(F)F)cc2)cc(-c2ccc(C(F)(F)F)cc2)c1 12.6 µM
CC(C)c1cccc2c(-c3ccccc3)cc(-c3ccc(-c4ccc(C(=O)O)cc4)[nH]3)nc12 10 µM
